In all, about 24,000 sequences were measured (“enrichment r”: median about 0.99, highest 2% from about 3.7 on). Many of the other results were omitted from the sample, so the highest values are more common in it than they were.
T1: UNK ZnF1-3 (human, UniProt Q9C0B0 31-174)
T1 sequence: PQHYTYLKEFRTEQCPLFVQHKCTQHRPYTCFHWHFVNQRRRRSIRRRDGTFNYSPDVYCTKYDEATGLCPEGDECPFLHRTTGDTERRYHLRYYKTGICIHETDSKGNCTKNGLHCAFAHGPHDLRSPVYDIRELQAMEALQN

B1: chrX:140365796:140365797:-_ENSMUSG00000031285_ENSMUST00000033642|mus_mus|mus_mus_mus_hu_False|48_108 (ssRNA)
RNA: GGGAGUUCUACAGUCCGACGAUCCUUCUCAUUACUUAGUGCCUGCAAGGUUCUGGUUCGGUAGAAGCUACAGUGGGCGCUGUGAGUGGGACUUGGAAACCCAUUCAUCCGGGAGCCUCGCAUGUUCCUGGAUGUCUUAUCUCUCAACAGAGGAUUGAGCAUCA
B2: chr11:100882373:100882374:+_ENSMUSG00000019302_ENSMUST00000044721|mus_mus|mus_mus_mus_hu_True|28_28 (ssRNA)
RNA: GGGAGUUCUACAGUCCGACGAUCUUCCUGGUUUGUGUUGAUUUCCUUCAGUUCAUUUUCAAUCUUCUCAAAAUUGGCCUCUAAGUCAAUCAUGUCCCGGGGGAAGGGCACCUCUGGGUUUUCACCGGUGUCCAUAAUCGGAAUCAACAGAGGAUUGAGCAUCA
B3: chr1:88750987:88750988:+_ENSMUSG00000053333_ENSMUST00000065694|mus_mus|motif|central (ssRNA)
RNA: GGGAGUUCUACAGUCCGACGAUCUGAUAAGCCUCUUGUGUCCUGUGGUAUGGGGGUGUUCUCAUCUUUCAUAACUGGAGUACGGGAAUCUUCUUUUCCUCUGUCAGGAGUAGAGAUUGACAAUUUCUUAACACCAUCAACCAGCAACAGAGGAUUGAGCAUCA
B4: chr1:225611761:225611762:-_ENSG00000143815_ENST00000272163|hu_mus|hu_hu_hu_mus_True|8_108 (ssRNA)
RNA: GGGAGUUCUACAGUCCGACGAUCCCAGGCCAUCGACCUCUGACCACUUCACCCUCAACAAACUUCCUACUUGGCAUUUUCUAAAAUUAGUCUGGCCGCGCUCCGGCGGGAACUCCAGCCACUCCAGGGAGAAUAGUAGCAGCCCAACAGAGGAUUGAGCAUCA
B5: chr1:180971808:180971809:-_ENSG00000135823_ENST00000258301|hu_mus|FALSE|FALSE (ssRNA)
RNA: GGGAGUUCUACAGUCCGACGAUCUUUUCUUAUGCUCAAUUCAGUUGCAUCCAAGUUGAAUUUUCUAGGAUUUGCUUCAACUAUGCUGAUGGUUUCAUCGAGGUCCUCCAGAUCCCACUCUAUGCUGCGGAGAUUGUUCCUCAGCAACAGAGGAUUGAGCAUCA
B6: 5721493_5721695_819_3pUTR_ENSMUSG00000024937_ENSMUST00000075606|mouse|control|control (ssRNA)
RNA: GGGAGUUCUACAGUCCGACGAUCCUCCUCAUCACUCUCAGCAAAGUCAUCCAGGUUUCCCACGUCACUAGGCUUCACACUCAUGAGGCUGGCCAGACUCUGCAUGUCAUCAUCCGUGGCACGGCCUUCUCGCAGCAGCACCCCCAACAGAGGAUUGAGCAUCA
B7: chr19:8913615:8913616:-_ENSMUSG00000071658_ENSMUST00000096259|mus_hu|mus_mus_mus_hu_False|1_38 (ssRNA)
RNA: GGGAGUUCUACAGUCCGACGAUCAGGGUACCAAAACCUUCUGCCUGAAAUGGGUGCCCCACCCAGUAGGGAGUUGCAGCUGAAAGUAUCUGAUGCACUGACAGUUACUAUACGAAAGGAGGCCCCUGGGGAGGGCCCGAGAUCCAACAGAGGAUUGAGCAUCA
B8: chr1:58468927:58468928:-_ENSMUSG00000026034_ENSMUST00000148330|mus_mus|mus_mus_mus_hu_False|18_48 (ssRNA)
RNA: GGGAGUUCUACAGUCCGACGAUCAAUUACUGAAAAAGAUGUUCAUUACCUUAGCUAUGUACUUAAUGAACCAAAUUACCCAAACAACAUAAAAUGUGCAAUAUAAAAAUGUUAAGAAAAUAACUUACUGUACAAAAUAACUUACAACAGAGGAUUGAGCAUCA
B9: chr13:55803104:55803105:+_ENSMUSG00000045767_ENSMUST00000057844|mus_hu|FALSE|FALSE (ssRNA)
RNA: GGGAGUUCUACAGUCCGACGAUCGCACAGCACCAGUAAGUAGAUGUGCUGGAGGGUAGAGGAAGAGGAAUGAAUGUACGAAAGGCAGGGGAGAAAGGGAAGGGUAUGUAUAACAAAAUAAGGAAGGAAAAUAAACUGAAAGGGCAACAGAGGAUUGAGCAUCA
B10: chr10:112657927:112657928:+_ENSG00000150593_ENST00000280154|hu_mus|FALSE|FALSE (ssRNA)
RNA: GGGAGUUCUACAGUCCGACGAUCAAAAAAAAAAAAAAAAAAAAAAACAAUAACAAAAACAAAAGGAAAAGAAAACCUGUACUGACAACUCUUACAGUUGAGAUCUGUUCUUGGUAACACCUAAGACUGUAAGAGUUGCUGUGCCAACAGAGGAUUGAGCAUCA
B11: chr17:57746147:57746148:+_ENSG00000141367_ENST00000269122|hu_hu|FALSE|FALSE (ssRNA)
RNA: GGGAGUUCUACAGUCCGACGAUCUUGCCCAGUCUUGCAAGCUGCCUGAAUAUAUUUAAAGUGCACAUCUGGGUCCUGGCUAAAGUUAACAAUGGAUCCCAGAAAAUAAAAGAGACCUUCAAAACUCUUGAAAGAUUCAAAAAGCAACAGAGGAUUGAGCAUCA
B12: chr8:81717444:81717445:+_ENSMUSG00000071064_ENSMUST00000098614|mus_mus|FALSE|FALSE (ssRNA)
RNA: GGGAGUUCUACAGUCCGACGAUCUAAUGUACACAAACCUUGACAGUAUGAGCGUCUGAACAUAAUAUGAGGAGUUAAAAAAAAAGAAAGAAAGAAAGAAAGAAAGAAAGAGAGAGAGAAAGAAAAGAAAGGACAGGAGAGAGACAACAGAGGAUUGAGCAUCA
B13: chr19:8913615:8913616:-_ENSMUSG00000071658_ENSMUST00000096259|mus_hu|mus_mus_mus_hu_False|98_108 (ssRNA)
RNA: GGGAGUUCUACAGUCCGACGAUCAGGGGGGCACCAAACCCUGCCUCAAAUGGGUGCCCCACCCAGUAGGGAGUUGCAGCUGAAAGUAUCUGAUGCAGAAGCAGUGACUAUACGAAAGGAGGCCCCUGGGGAGGGCCAGGCCAGCAACAGAGGAUUGAGCAUCA
B14: chr2:49626764:49626765:+_ENSMUSG00000026764_ENSMUST00000028102|mus_hu|FALSE|FALSE (ssRNA)
RNA: GGGAGUUCUACAGUCCGACGAUCGCACACAUCUGUACACACAGAAACUCUACACAGCUCAAAAGACCUGAAACUGGUGUACUGCAGAUGGCUGGAGUAAGCAAGUAUAAAAAAAAAAUGGAAACUGUAGGGGGGGAAAAAUAACAACAGAGGAUUGAGCAUCA
B15: chr1:178664722:178664723:-_ENSMUSG00000057335_ENSMUST00000057037|mus_mus|motif|central (ssRNA)
RNA: GGGAGUUCUACAGUCCGACGAUCAGUCGUUGUUGCUGUCUUGCAGGGUCCUUACAAAUGUGUAAGACUGACAAAGGGUUACGGUGGACCUACAGGGAAACACAGAAGCAAUUCAAUGACUGGGAGUGCAACUAUCAACUACUCCAACAGAGGAUUGAGCAUCA
B16: chr10:33214929:33214930:-_ENSG00000150093_ENST00000302278|hu_hu|hu_hu_hu_mus_True|18_78 (ssRNA)
RNA: GGGAGUUCUACAGUCCGACGAUCAACAAGUUCAUUGAAAAACUCUCCUCUGUCAGUAAGACUGAGCACAUUUUUGUAGCUAAAUGGGCUGGUGCAGUUUUGUUCACUUGUACAAGGGUUCCUGAGCUUUGCUGGGGUUGUGCUCAACAGAGGAUUGAGCAUCA
B17: chr4:148551591:148551592:-_ENSMUSG00000063077_ENSMUST00000060537|mus_hu|mus_mus_mus_hu_False|28_68 (ssRNA)
RNA: GGGAGUUCUACAGUCCGACGAUCACCUGACAAAAUUAAAUAUCCCUGUAAAUUAGACAAUAAGCAGCAGGUAACAAAGUCUUUGCUUUGGAAUAUGUGCCAGGAAAAAUCAUGUUUUUUUUAGAUCUCAAGAGACAGUUCACACAACAGAGGAUUGAGCAUCA
B18: chr2:47387792:47387793:-_ENSG00000143933_ENST00000272298|hu_hu|motif|central (ssRNA)
RNA: GGGAGUUCUACAGUCCGACGAUCUUAGGACAAUGACAGUAAGAUAAGGGAAGAAAACAUGGAGGAAUGAAGUCCGGAUUACGGUACAUGCAUAUUUUUUUGACAGUAGGGAGAAACCUUUUACAGAUAAGUUACAAACAAAGACAACAGAGGAUUGAGCAUCA
B19: chr7:54825262:54825263:-_ENSG00000132432_ENST00000352861|hu_hu|hu_hu_hu_mus_False|68_108 (ssRNA)
RNA: GGGAGUUCUACAGUCCGACGAUCCUGACUUGGCUCAUCCACAAACUGCAUUACCUGAUCCAUGUUUUACCCAACCGGGAUUGAGAGCGUAGAGACACGUAGCUCAGGAGAGAACCGAGCCCAACGGAACCGGAAGCUGGCAACCAACAGAGGAUUGAGCAUCA
B20: chr5:73697939:73697940:+_ENSMUSG00000029152_ENSMUST00000031038|mus_mus|motif|central (ssRNA)
RNA: GGGAGUUCUACAGUCCGACGAUCUCCUUGGGCAAUAUGGUCAGUAAUACCAGUGGGAGUGGACUCGUUCAUAGAAGCACGGAAUGGAAUUGGCUCAUAACGAGGAAGCGCCUCCUUUUCUAUGUUGUCUGCUGCUGGAGAUGUCAACAGAGGAUUGAGCAUCA
B21: chr10:98281081:98281082:-_ENSG00000077147_ENST00000371142|hu_mus|motif|central (ssRNA)
RNA: GGGAGUUCUACAGUCCGACGAUCAUCGCAAUACAGUCCCCCAGUCAGUCUGUACAUCCAAAUGCAUCCAGGAACCGGCACCGGCGCGACAUUAUUAAUGUUAUAUACAUUUAUUGCCCCCCUUGUUUUGUUUAAUAAUUUCUUCAACAGAGGAUUGAGCAUCA
B22: chr2:47388980:47388981:-_ENSG00000143933_ENST00000272298|hu_mus|hu_hu_hu_mus_True|68_98 (ssRNA)
RNA: GGGAGUUCUACAGUCCGACGAUCUUCAUCUGUUAACUUCUCUCCAAGGUUUGUCAUCACAUGGCGAAGUUCUGCAGCACUAAUAUAGCCAUUGCCAUCCUUAUCAAACACACGGAAUGCUUCUCUAAUCUCUUCUUCACUGUCCAACAGAGGAUUGAGCAUCA

target: T1, UNK ZnF1-3; assay: nsRBNS (natural sequence RNA bind-n-seq); RBNS binding buffer (assumed for nsRBNS): 25 mM Tris pH 7.5, 150 mM KCl, 3 mM MgCl2, 0.01% Triton X-100, 500 ug/ml BSA, 20 U/ml SUPERase-In, 4 C; UNK is unkempt and MSI1 is Musashi-1; names of the RNAs are library labels; protein concentration not given here; high values mean tight binding

First: B1
Second: B2
The binding signal of the first is lower: 0.604 enrichment R for the first, 0.609 enrichment R for the second.

Compared with B3, B4 is higher in binding signal: 0.776 enrichment R for the first, 1.34 enrichment R for the second.

Compared with B5, B6 is higher in binding signal: 0.284 enrichment R for the first, 0.928 enrichment R for the second.

Going from B7 to B8, the binding signal falls from 1.39 enrichment R to 0.974 enrichment R.

Going from B9 to B10, the binding signal rises from 5.32 enrichment R to 8.87 enrichment R.

Going from B11 to B12, the binding signal rises from 2.24 enrichment R to 4.04 enrichment R.

Compared with B13, B14 is higher in binding signal: 1.63 enrichment R for the first, 9.96 enrichment R for the second.

First: B15
Second: B16
The binding signal of the first is lower: 1.23 enrichment R for the first, 1.36 enrichment R for the second.

Going from B17 to B18, the binding signal rises from 1.18 enrichment R to 1.89 enrichment R.

First: B19
Second: B20
The binding signal of the first is higher: 1.72 enrichment R for the first, 1.27 enrichment R for the second.

Compared with B21, B22 is lower in binding signal: 1.36 enrichment R for the first, 0.882 enrichment R for the second.
